# High-throughput results (PubChem BioAssay)
# Shown are actives, neighbours in structure and some others; about 3.4% of the full set was active somewhere.
# FXN GAA850 act: frataxin GAA850 promoter activation. HEK293 lucGAA850 FXN promoter luciferase reporter, 24 h; percent of 10 µM SAHA response. 360,000 compounds, 0.56% hits. activation, % at 6 µM. AID 540364;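 active means activation above the average of all compounds screened plus 3 SD, cutoff fixed separately per campaign, cut at about 7.5% in these data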;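 further: 0% = DMSO wells and 100% = 10 µM SAHA wells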
# GalR3 antag: human GalR3 antagonism. 360,000 compounds, 0.44% hits. AID 651719. O60755. inhibition, % at 3 µM. HEK293 GalR3-CNG cAMP membrane potential fluorescence; galR3 body fused to GalR1 C-terminus;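 active means inhibition above the screen-wide average plus 3 SD, cut at about 13% in these data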;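 further: forskolin and galanin both at EC90 stimulate the cells; cAMP rise reported by CNG channel membrane potential dye signal; 0% = forskolin plus galanin with DMSO and 100% = forskolin alone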
# Target sequence (O60755 1-299 limits assumed): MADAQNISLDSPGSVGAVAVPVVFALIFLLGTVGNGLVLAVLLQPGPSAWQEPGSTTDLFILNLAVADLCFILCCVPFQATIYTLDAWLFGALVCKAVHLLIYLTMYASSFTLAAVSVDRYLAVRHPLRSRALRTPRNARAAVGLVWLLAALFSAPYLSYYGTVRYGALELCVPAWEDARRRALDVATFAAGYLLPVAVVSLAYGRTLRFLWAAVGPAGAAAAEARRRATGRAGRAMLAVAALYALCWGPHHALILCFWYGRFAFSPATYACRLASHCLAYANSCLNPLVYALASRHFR
# SMARCA2 act: increases SMARCA2 function in MMTV reporter cells. activation, % at 9.1 µM. AID 652017. 370,000 compounds, 1% hits. MG213 cells, MMTV-luciferase reporter, dexamethasone, overnight; in the data active means activation above about 7.8%;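 further: 0% = vehicle wells and 100% = reference activator wells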
# Gli-Sufu block: blocks Gli-Sufu signaling in a luciferase reporter; Sufu-KO-LIGHT fibroblasts, Gli luciferase reporter luminescence; inhibition, % at 5 µM; 340,000 compounds, 0.74% hits; AID 588413;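 active means inhibition above about 55%, limit read from the data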;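 further: 0% = DMSO-treated cells and 100% = wells with medium but no cells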
# NR2F2 inh: inhibitors of human COUP-TFII (NR2F2) | P24468 | HEK293T NGFI-A luciferase reporter, luminescence | inhibition, % at 8.6 µM | 370,000 compounds, 0.7% hits;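 active means inhibition above a per-plate cutoff, mean inhibition of test wells between control levels plus 3 SD, cut at about 38% in these data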;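 further: cells cotransfected with COUP-TFII expression vector driving the NGFI-A reporter; 0% = median of COUP-TF2 test wells and 100% = reporter-only cells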
# Cardio protect: modulators protecting cardiomyocytes from myocardial damage. H9c2 cardiomyocytes, H2O2 injury protection, ATPLite, 2 h. protection from H2O2 cell death, % at 20 µM. 360,000 compounds, 0.63% hits;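 active means compounds giving at least 50% protection of heart cells from peroxide-induced death in the single-dose screen, raw or plate-pattern-corrected value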;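 further: 0% = DMSO wells with peroxide and 100% = DMSO wells without peroxide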
# * marks the source's active call; other numbers are inactive results; x = no result shown.
SMILES,FXN GAA850 act,GalR3 antag,SMARCA2 act,Gli-Sufu block,NR2F2 inh,Cardio protect
CCOC(=O)CN1C(=O)N(c2ccc(OC)cc2)[C@H]2CC3c4ccccc4C[C@]3(C)[C@@H](C(=O)N(C)C3CCCCC3)C[C@H]21 (stereo partly drawn),x,-8,-6,x,8,x
Cc1ccc(O)c(C(=O)CC(=O)c2ccc(C(C)(C)C)cc2)c1,2,0,1,-8,-36,57*
COC(=O)[C@H](CC(C)C)N1Cc2nnn(Cc3ccccc3)c2-c2cc(F)ccc2S1(=O)=O,x,x,-4,x,-5,x
COc1cc(-c2nnc(SCc3cc(=O)oc4cc(O)c(O)cc34)o2)cc(OC)c1OC,-1,-6,0,2,-5,81*
O=S1(=O)CC(N2CCN(Cc3ccccc3F)CC2)CN1Cc1cn(Cc2cccc(Cl)c2)nn1 (stereo not drawn),x,-5,-4,x,14,x
COc1cc2c(cc1OC)C(COc1ccc3c(C)cc(=O)oc3c1)N(C(=O)c1ccco1)CC2 (stereo not drawn),-2,-3,1,14,4,58*
CCOC(=O)C1C(=O)NC(SCC(=O)OC)=C(C#N)C1c1ccccc1OCC (stereo not drawn),0,x,x,5,x,72*
CCOc1ccc2[nH]c(=O)c(CN(Cc3nnnn3Cc3ccco3)C3CCCCC3)cc2c1,1,2,4,-3,20,59*
COC(=O)c1c(C)[nH]c(O)c1C=Nc1ccc(Oc2ccccc2)cc1,0,-3,0,-19,-11,84*
COc1cc(NC(=O)c2ccccc2Cl)c(OC)cc1NC(=O)CN1CCCCC1,1,-6,7.8*,3,4,2
CCOC(=O)[C@]12CCCC=C1N(CCCOC)C(=O)[C@@H]2CC(=O)N1CCC(c2ccccc2)CC1,x,x,-2,x,-4,x
COc1ccc(/C=C(\C#N)C(=O)c2c(C)[nH]c3ccccc23)cc1OC,1,-3,-2,13,-1,54*
CCc1nnc(NC(=O)CSc2nnc(CNc3ccc(OC)cc3)n2C)s1,1,-1,1,-1,6,68*
CC(C)c1cccc(C(C)C)c1NC(=O)CCN1C(=O)NC2(CCCC2)C1=O,0,1,-1,-6,0,0
COc1ccc2nc(/C(C#N)=C\c3ccc(Oc4ccc([N+](=O)[O-])cn4)cc3)[nH]c2c1,1,5,12*,11,2,-2
CC(NC(=O)c1cc2c(=O)n(C)c3ccccc3c2n1C)c1ccc2c(c1)OCCO2 (stereo not drawn),-1,2,0,14,-2,72*
O=c1oc2ccc3ccccc3c2cc1-c1nc2ccccc2o1,-1,-4,3,4,4,26
O=C(/C(=N/N=C/c1ccc(O)c(O)c1O)c1ccccc1)c1ccccc1,-1,-5,0,1,6,58*
Cc1ccc(C)c(NC(=O)Cn2nnc(-c3ccncc3)n2)c1,x,x,-6,x,8,x
COc1ccc(N(Cc2cc3ccc(C)cc3[nH]c2=O)C(=O)C2CCCO2)cc1 (stereo not drawn),1,-6,0,4,0,0
C[C@H]1[C@@H](OC(=O)NCc2cccnc2)CC[C@@]23CCCN2C(=O)CCC[C@@H]13,x,x,x,x,-17,x
COc1ccc(S(=O)(=O)N(C)[C@H]2C[C@H]3c4cc(Oc5ccccc5C)ccc4CCN3C(=O)[C@H]2[C@H](C)O)cc1,-12,3,-4,x,13,-6
CCc1nc(Nc2ccncc2)c2oc3ccccc3c2n1,-5,-3,7,22,-30,4
Cc1ccccc1NC(=O)CN1C(=O)CSc2ccc(S(=O)(=O)N3CCCCC3)cc21,1,-8,-2,-11,10,-4
Cc1oc2c(O)c(O)ccc2c(=O)c1-c1ccc(Cl)cc1,4,-8,3,-4,10,72*
SMILES,FXN GAA850 act,GalR3 antag,SMARCA2 act,Gli-Sufu block,NR2F2 inh,Cardio protect
COc1cccc(/C=N/NC(=O)c2oc3nc(-c4ccccc4)cc(-c4ccco4)c3c2N)c1,0,-6,-1,12,-1,56*
CN(C)Cc1c(C(=O)N/N=C/c2cccc(OCc3c(F)cccc3Cl)c2)nnn1-c1nonc1N,-1,-12,-3,67*,-9,-14
CN(C)N(Cc1ccccc1)C(=O)C(O)(c1ccccc1)c1ccccc1,1,2,-2,8,10,60*
Cc1ccccc1CS(=O)(=O)Cc1ccc(C(=O)Nc2cccc(C)c2C)o1,x,x,-4,x,14,x
O=C(Cn1cncn1)N/N=C/c1cc([N+](=O)[O-])ccc1O,2,-3,3,6,15,10
CS(=O)(=O)N(CC(=O)Nc1ccc(CC#N)cc1)c1ccc(C23CC4CC(CC(C4)C2)C3)cc1,11*,-6,-3,-21,-2,-18
O=C1COc2ccc(S(=O)(=O)CCC(=O)N3CCN(c4ccccc4)CC3)cc2N1,-1,-5,-3,-3,-14,2
COc1ccc(-c2csc(NC(=O)CCCc3nc4ccccc4c(=O)[nH]3)n2)cc1OC,0,-2,-4,-12,14,91*
O=C(Cn1ccc([N+](=O)[O-])n1)NCc1cccnc1,-1,-3,-2,2,-6,1
Cc1cccc(NC(=O)c2nc[nH]c2C(=O)NCCCCNC(=O)c2[nH]cnc2C(=O)Nc2cccc(C)c2)c1,-1,-4,1,7,-7,56*
CCOC(=O)[C@]12CCCCC/C=C\1N(Cc1ccc(OC)cc1)C(=O)[C@H]2CC(=O)NCCC(C)C,x,x,-2,x,1,x
Cc1ccccc1CN1CCCCC(NC(=O)c2ccc(N(C)C)cc2)C1=O (stereo not drawn),x,x,-2,x,-3,x
CCn1c(C)nc2cc(C(=O)N/N=C/c3ccc(O)c(O)c3O)ccc21,2,-3,4,-12,5,8
Cc1ccccc1N(C(=O)c1snc(C(N)=O)c1N)C(C(=O)NCc1ccccc1)c1ccc(O)cc1 (stereo not drawn),-5,-7,0,-2,1,51*
CNS(=O)(=O)c1ccc(CNC[C@H]2O[C@@H](n3cnc4c(=O)[nH]c(N)nc43)[C@H](O)[C@@H]2O)cc1,x,-3,-4,x,-14,-3
COC(=O)[C@H](C)N(Cc1cn(Cc2ccccc2)nn1)S(=O)(=O)c1ccccc1Br,x,x,7.8*,x,18,x
COc1cccc(C2c3c(C)nn(-c4ccc([N+](=O)[O-])cc4)c3N=C3C(=O)Nc4ccccc4N32)c1 (stereo not drawn),-1,-2,-2,20,1,56*
CC(C)Cn1c(N)c(C(=O)COC(=O)c2ccc(F)cc2)c(=O)n(C)c1=O,1,-5,-1,14,10,-8
O=C(CCc1nc2ccccc2c(=O)[nH]1)OCc1cccc(C(F)(F)F)c1,1,-2,-2,3,6,13
COc1ccccc1OCC(=O)Nc1cccc(-c2nnc(-c3ccco3)o2)c1,5,-2,7,-70,-26,64*
CC(C)[C@H](N)C(=O)N[C@@H](Cc1ccccc1)C(=O)N1CCC2CCN(S(=O)(=O)c3ccccc3)CC21 (stereo partly drawn),x,x,-2,x,5,x
CCCCNS(=O)(=O)/C=C/c1ccc(OC)cc1CNC(=O)OC(C)(C)C,x,x,-5,x,13,x
COC(=O)[C@]12C[C@H](CC(=O)N3CCCC3)C(=O)N(Cc3ccc(Cl)cc3Cl)C1=C[C@H](C(C)C)O[C@@H]2C1CC1,x,x,-1,x,12,x
O=C(NCc1ccccc1F)C1CCC(CNS(=O)(=O)c2cccc3cccnc23)CC1 (stereo not drawn),x,x,-2,x,-12,x
COc1cccc(NC(=O)COc2ccccc2)c1,3,-8,7.8*,52,-46,-6
